# Compounds with a hit are over-represented: about 6.3% of the library has one in this group of screens.
# Mdm2 MdmX PPI: human Mdm2/MdmX binding inhibition | SaOS-2 split-luciferase Mdm2/MdmX complementation, luminescence | inhibition, % at 8 µM | hit rate 3% among 330,000 | AID 485346;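 active = inhibition of at least 50% at 8 µM in the primary screen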
# Target sequence (O15151 whole entry, looked up): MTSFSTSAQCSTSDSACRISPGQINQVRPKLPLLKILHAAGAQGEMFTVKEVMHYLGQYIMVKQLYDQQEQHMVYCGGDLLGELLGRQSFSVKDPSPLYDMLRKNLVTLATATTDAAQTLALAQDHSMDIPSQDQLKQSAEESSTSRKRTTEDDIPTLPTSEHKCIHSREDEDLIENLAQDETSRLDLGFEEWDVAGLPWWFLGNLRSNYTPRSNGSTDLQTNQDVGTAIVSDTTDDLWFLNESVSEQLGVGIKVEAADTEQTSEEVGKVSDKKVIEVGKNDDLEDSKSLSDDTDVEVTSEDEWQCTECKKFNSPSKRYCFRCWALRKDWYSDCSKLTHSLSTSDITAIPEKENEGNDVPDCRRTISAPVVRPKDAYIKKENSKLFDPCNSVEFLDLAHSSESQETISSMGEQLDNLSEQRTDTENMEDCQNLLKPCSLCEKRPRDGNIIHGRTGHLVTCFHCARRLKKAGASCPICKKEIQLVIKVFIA
# Target sequence (Q00987 whole entry, looked up): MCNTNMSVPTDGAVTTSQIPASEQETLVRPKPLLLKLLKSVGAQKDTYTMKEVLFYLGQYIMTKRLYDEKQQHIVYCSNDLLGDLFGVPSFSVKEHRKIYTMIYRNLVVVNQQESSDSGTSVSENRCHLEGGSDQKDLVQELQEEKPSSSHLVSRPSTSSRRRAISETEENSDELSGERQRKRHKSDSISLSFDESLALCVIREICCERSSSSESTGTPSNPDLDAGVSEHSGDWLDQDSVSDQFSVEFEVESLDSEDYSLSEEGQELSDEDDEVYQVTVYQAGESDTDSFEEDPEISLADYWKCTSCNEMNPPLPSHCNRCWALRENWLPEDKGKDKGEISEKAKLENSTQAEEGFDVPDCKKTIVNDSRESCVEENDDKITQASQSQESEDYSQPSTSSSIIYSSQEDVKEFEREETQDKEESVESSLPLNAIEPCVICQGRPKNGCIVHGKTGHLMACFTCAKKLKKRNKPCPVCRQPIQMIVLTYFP
# tim10-1 inh: tim10-1 yeast growth inhibition; hit rate 2.2% among 330,000; inhibition, % at 20 µM; S. cerevisiae tim10-1 ts strain growth, BacTiter-Glo, 24 h; AID 463190;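 active = inhibition of at least 40%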;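 also: mutant grown at 25 °C; 0% = DMSO wells with yeast and 100% = wells holding no yeast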
# MPTP inh: permeability transition pore inhibition; isolated mouse mitochondria, Ca2+ swelling absorbance, 30 min; inhibition, % at 10 µM; AID 602449; hit rate 1.4% among 360,000;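 active = inhibition of 50% or more, scaled per plate between neutral and stimulator controls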;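 also: 0% = DMSO wells given calcium and 100% = 1 mM EGTA wells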
# tim23-1 inh: tim23-1 yeast growth inhibition; S. cerevisiae tim23-1 growth, BacTiter-Glo luminescence, 24 h; inhibition, % at 20 µM; hit rate 1.3% among 330,000; AID 463212;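 active = growth inhibition of the mutant yeast at or above 50%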;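 also: temperature-sensitive mutant grown at 25 °C; plate controls were DMSO-treated mutant yeast for no effect and medium wells lacking yeast for full effect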
# TIM10 inh: growth inhibitors of TIM10 yeast strain; hit rate 1.4% among 330,000; S. cerevisiae TIM10 strain growth, BacTiter-Glo luminescence, 24 h; inhibition, % at 10 µM;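 active = inhibition of 40% or more at the single tested concentration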;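 also: wild-type TIM10 isogenic control strain grown at permissive 25 °C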
# tim23-1 conf: tim23-1 yeast growth inhibition, confirmed; shares compounds with tim23-1 inh; S. cerevisiae tim23-1 growth, BacTiter-Glo luminescence, 24 h; inhibition, % at 20 µM; hit rate 83% among 4,400; AID 463218;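 active = inhibition above about 39% in either of two replicate wells at 20 µM, limit read from the data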;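 also: temperature-sensitive tim23-1 mutant grown at 25 °C; 0% = DMSO wells with yeast and 100% = medium wells without yeast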
# The depositor's hits bear a star; / = no result shown.
SMILES,Mdm2 MdmX PPI,tim10-1 inh,MPTP inh,tim23-1 inh,TIM10 inh,tim23-1 conf
COc1ccc(C(=O)CC(=O)Nc2ccc([N+](=O)[O-])cc2)cc1,1.6,13.0,2.7,63.7*,35.1,73.7*
O=C(Nc1cccc(OC(=O)c2ccc(Br)o2)c1)c1ccccc1,-7.1,24.1,-1.1,64.2*,35.6,57.3*
COC(=O)[C@]12CCCCC=C1N(Cc1ccco1)C(=O)[C@H](CC(=O)NCCc1ccccc1OC)C2,/,/,-0.3,/,/,/
Fc1cccc(CN2CCN3CCCC3C2C2CCCCC2)c1 (centres undefined),13.6,-15.1,41.5,1.5,-2.5,/
CC1(C(=O)Nc2cccc(OC(F)(F)F)c2)Cc2c(-c3cccc(C(N)=O)c3)ccnc2O1 (centres undefined),/,/,-0.6,/,/,/
COCCCN(Cc1cc(OC)c(OC)c(OC)c1)C(=S)Nc1cccc(SC)c1,/,/,-0.4,/,/,/
Cc1ccc(C(=O)Nc2ccc(C(=O)/C=C/c3cccs3)cc2)cc1,-29.5,11.6,9.0,6.4,1.3,/
CCc1cc2cccc(C)c2nc1SCC(=O)N1CCN(C(=O)c2ccco2)CC1,40.8,29.6,-0.1,56.9*,5.5,37.8*
O=c1c2ccccc2nc2c3ccccc3cnn12,-32.5,-11.6,-3.2,54.6*,39.1,64.2*
O=C(NC(=S)NC1CCCCC1)c1ccccc1,-7.2,33.3,0.9,62.4*,28.6,55.5*
O=C1CCCC2=C1C(c1ccccc1)C1C(=O)c3ccccc3C1=N2 (centres undefined),7.5,1.6,4.1,4.7,2.9,/
C#CCOCCOCCOCCNc1nc(N2CCN(C(=O)CCCCCCCCCCNC(=O)[C@H](CCCCN)n3cc(CCO)nn3)CC2)nc(N2CCN(C(=O)CCCCCCCCCCNC(=O)[C@H](CCCCN)n3cc(C[C@@H](C)CC)nn3)CC2)n1,25.7,27.9,/,57.1*,12.6,56.4*
COc1ccccc1N(CC(O)Cn1c2ccccc2c2ccccc21)S(=O)(=O)c1ccccc1 (centres undefined),8.0,26.9,8.6,29.7,21.6,/
N/C(Cc1ccc(Cl)c(Cl)c1)=N\OC(=O)c1ccc(Br)o1,8.6,39.8,3.1,76.7*,-11.9,80.2*
Fc1cccc(CNc2ncnc3cc(Cl)ccc23)c1F,28.1,18.5,21.8,60.2*,12.8,11.7
Fc1cccc(NC(=S)NNc2ccccc2)c1,18.5,12.8,0.6,59.5*,18.5,-18.4
C/C(CC1CC(C)OC1=O)=N\NC(N)=S (centres undefined),-6.4,2.8,1.0,-0.7,7.7,/
CC(C)(C)c1csc(NC(=O)c2ccc(Br)o2)n1,11.1,30.2,-1.8,53.2*,23.5,48.2*
O=C(CCl)Nc1ccc(N=Nc2ccccc2)cc1,/,/,16.5,/,/,/
CC(=O)N(O)c1ccc(C=Cc2ccccc2)cc1,/,/,1.4,/,/,/
N#CC1(Nc2ccc([N+](=O)[O-])cc2)CCCC1,/,/,-3.4,/,/,/
CN1OC[C@@H]2CN(C(=O)C(C)(C)C)[C@H](c3cccc(Oc4ccccc4)c3)C[C@@H]21,/,/,-0.2,/,/,/
CCCCN1C(=O)CC2CCOC21C (centres undefined),/,/,0.6,/,/,/
Cc1cccc(C)c1NC(=O)C(c1ccccc1OC(F)(F)F)N1CCN(C/C=C/c2ccccc2)CC1 (centres undefined),/,/,0.9,/,/,/
Nc1ccc2nc(-c3ccccc3)[nH]c2c1,-54.8,-10.5,0.5,2.1,9.0,/
SMILES,Mdm2 MdmX PPI,tim10-1 inh,MPTP inh,tim23-1 inh,TIM10 inh,tim23-1 conf
N#Cc1nc(-c2cccs2)oc1NCc1ccc(Cl)cc1,12.9,24.3,-2.2,50.5*,23.4,55.2*
N#CC1=C(N)c2ccccc2CC12CCCCC2,11.8,8.1,5.2,51.1*,19.6,41.0*
CCc1nc2ccc(C(=O)Nc3ccc(NC(C)=O)cc3)cn2c1N(C)CCCc1ccccc1,/,/,-0.5,/,/,/
Fc1cccc(-c2cc3nc4c(c(N5CCC6(CC5)OCCO6)n3n2)CCCC4)c1,33.5,21.1,1.2,52.5*,30.7,37.3
CC(C)(C)c1csc(NC(=O)c2ccc(Cl)s2)n1,26.8,26.3,3.5,70.3*,5.1,73.7*
CC(C)Nc1nc(Nc2ccc(Cl)cc2F)c2sccc2n1,/,/,3.0,/,/,/
O=C1/C(=C\c2ccc(O)cc2)SC(=S)N1Cc1ccccc1,35.7,-13.0,26.7,54.8*,19.3,14.4
CCOC(=O)N1CCC(NC(=O)c2oc3c(C)c(C)ccc3c2C)CC1,25.3,36.9,-1.5,59.8*,29.7,58.1*
Nc1nc(-c2ccc(-c3ccccc3)cc2)cs1,-198.9,27.3,1.2,54.0*,-0.3,68.7*
CC1(C)CC2(C)OC2C2(C1)N=NC(=Nc1ccccc1)O2 (centres undefined),/,/,0.7,/,/,/
NNc1nnnc2c1sc1nc(N3CCOCC3)c3c(c12)CCCC3,26.3,-1.2,/,18.3,4.6,/
CN1CCc2nc3sc(C(=O)C45CC6CC(CC(C6)C4)C5)c(N)c3cc2C1,18.4,3.9,1.7,90.1*,11.4,84.8*
CSc1ccc(/C=C(\C#N)C(=O)NC2CCCCC2)cc1,-15.2,35.2,1.8,50.0,30.8,50.8*
CN1C(=O)CC2(C)C1=CCc1scnc12 (centres undefined),/,/,-3.0,/,/,/
CC(C)N(CCNCC(O)COc1ccc(C(C)(C)c2ccccc2)cc1)C(C)C (centres undefined),19.6,-6.9,19.2,-37.9,8.3,/
O=C(COc1ccc2ccccc2c1Br)Nc1cccnc1,10.9,29.6,-0.1,51.7*,21.4,22.3
NC(=S)NNc1cc(Cl)cc(Cl)c1,-9.7,12.4,0.0,57.7*,2.7,69.8*
COc1ccc(NC(=O)c2cc(C3CCCCN3S(=O)(=O)Cc3ccccc3)on2)c(C)c1 (centres undefined),/,/,-1.8,/,/,/
Nc1cc(-c2ccccc2)nn1Cc1ccc(Cl)cc1,10.5,29.8,2.0,50.4*,14.8,27.2
CCc1nnc(N2C(=O)c3ccc(Oc4ccc([N+](=O)[O-])cc4)cc3C2=O)s1,38.2,29.3,3.1,63.7*,34.4,39.0
CC(=O)Nc1nc2c(s1)CCc1ccccc1-2,10.3,9.0,-0.3,10.7,0.1,/
O=Cc1sc(Nc2ccccc2)nc1Cl,-6.8,-22.5,-1.0,51.1*,24.0,48.7*
O=C(Nc1ccccc1-c1ccccc1)NC1CC2CCCC(C1)N2Cc1ccc(F)cc1 (centres undefined),22.2,10.1,1.4,56.0*,0.4,17.4
O=C(c1ccc(-c2nc3ccccc3s2)s1)N1CCOCC1,49.6,4.4,/,53.3*,14.9,43.9*
COC(=O)c1ccc2nc(NC(=O)C3CC3)sc2c1,-39.7,33.7,0.6,51.3*,32.9,50.4*
SMILES,Mdm2 MdmX PPI,tim10-1 inh,MPTP inh,tim23-1 inh,TIM10 inh,tim23-1 conf
Oc1c(Br)cc(Br)cc1CNc1cnc2ccccc2c1,-8.8,38.0,30.9,71.6*,-3.3,64.8*
O=C(c1cccnc1)N1CCC2CC1c1c(Cl)cccc12 (centres undefined),/,/,0.1,/,/,/
CCC(=O)Nc1cccc(C2=NN(c3ccccc3)C(c3ccc(OC)cc3)C2)c1 (centres undefined),18.9,7.8,1.8,51.4*,12.6,30.5
N#C/C(=C\c1ccc(Cl)cc1)C(=O)NC1CC1,14.8,34.3,2.2,56.3*,23.8,51.6*
CON(C)C(=O)/C=C/c1ccc([B-](F)(F)F)cc1,/,/,-1.4,/,/,/
Cc1nc(Nc2ccccc2)sc1C(=O)Nc1ccccc1,-7.1,-12.4,3.8,55.1*,11.5,53.2*

# Screening results as filed in PubChem BioAssay.
